Shown is part of a subset that was picked to be rich in hits.
HT1080-NT tox: qHTS for induction of synthetic lethality in tumor cells producing 2HG: qHTS for the HT-1080-NT fibrosarcoma cell line | AID 686970, 2013 | HT-1080-NT fibrosarcoma viability, CellTiter-Glo ATP luminescence, 48 h | Potency, µM (highest dose often 46.1 µM), for the others: top-dose activity, negative = less viability, usual class: cytotoxic | 1.6% of 360,000 active;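 further: NT is the 2HG producing partner of a matched IDH1 knockdown line; potency means the concentration at half of the fitted maximal effect; 0% = DMSO-treated cells and -100% = media-only wells without cells; nearly all actives have a fitted effect of over 55% in size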
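Read-out is CellTiter-Glo luminescence after 10 minutes at room temperature, following 48 hours' compound treatment of HT-1080-NT cells (750 cells/well, RPMI, 5% FBS, 37 degrees C).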
DT40 TDP1 no CPT: qHTS for Inhibitors of human tyrosyl-DNA phosphodiesterase 1 (TDP1): qHTS in cells in absence of CPT; DT40 Tdp1-/- hTDP1 cells, no CPT, ATP luminescence, 48 h; Potency, µM (series often up to 46.2 µM), without a hit: at the top dose activity change, negative = growth inhibition, most hits filed as inhibitors; 15% of 420,000 active; AID 686978, 2013; further: potency means the concentration at half of the fitted maximal effect; nearly all actives have a fitted effect of over 55% in size
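Compound effects on proliferation are scored in DT40 Tdp1-/-;hTDP1 cells in the absence of CPT. ATP levels (CellTiter-Glo luminescence) are recorded after a ≥48 hr, 37 °C incubation.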
HT1080 IDH1KD tx: qHTS for induction of synthetic lethality in tumor cells producing 2HG: qHTS for the HT-1080-IDH1KD cell line; 2% of 360,000 active; AID 686971, 2013; HT-1080 IDH1 knockdown viability, ATP luminescence, 48 h; Potency, µM (titrated, usually from 46.1 µM), without a hit: at the top dose activity, negative = toxicity, usual class: cytotoxic;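 further: potency means the concentration at half of the fitted maximal effect; 0% = DMSO wells and -100% = cell-free medium wells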
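HT-1080-IDH1KD cells (IDH1 knocked down), 750/well in RPMI with 5% FBS, treated with compound 48 h at 37 degrees C. Viability by CellTiter-Glo luminescence, normalised to DMSO and no-cell wells; concentration-response curves classed.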
TDP1 cell CPT: qHTS for Inhibitors of human tyrosyl-DNA phosphodiesterase 1 (TDP1): qHTS in cells in presence of CPT; chicken DT40 Tdp1-/-;hTDP1 cells + 20 nM CPT, ATP luminescence, 48 h; Potency, µM (highest dose often 46.2 µM), for the others: at the top dose activity change, negative = growth inhibition, actives largely listed as inhibitors; 12% of 420,000 active; further: potency means the concentration at half of the fitted maximal effect; nearly all actives have a fitted effect of over 55% in size
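Chicken DT40 Tdp1-/- cells complemented with human TDP1, 400 cells/well, exposed to compounds plus 20 nM camptothecin for at least 48 h at 37 C; viability read as ATP content by CellTiter-Glo luminescence.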
IL-1B inflam inh: qHTS for Inhibitors of Inflammasome Signaling: IL-1-beta AlphaLISA Primary Screen; THP-1 LPS/ATP IL-1B secretion, AlphaLISA, 16 h; hits give low values; activity change, % at 57.5 µM; 4.7% of 360,000 active; AID 743279, 2014; in the data active means activity change below about -50%; inconclusive means mostly about -30% to -49%
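THP-1 cells pretreated 1 hr with compounds (up to 57.5 uM final), then stimulated with LPS (250 ng/mL final) plus ATP (1.25 mM final); secreted IL-1B measured by AlphaLISA after 16 hr, decreased signal indicating inhibition.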
ALOX12 inh: Primary qHTS assay for inhibitors of human arachidonate 12S-lipoxygenase (ALOX12): Round 2 | Potency, µM (series often up to 108 µM), for inactives: top-dose activity change, negative = inhibition, actives largely listed as inhibitors | 1.1% of 580,000 active | AID 1671190, 2021 | purified 12hLO, xylenol orange hydroperoxide absorbance; further: potency means the concentration at half of the fitted maximal effect
Target sequence (P18054 whole entry, looked up): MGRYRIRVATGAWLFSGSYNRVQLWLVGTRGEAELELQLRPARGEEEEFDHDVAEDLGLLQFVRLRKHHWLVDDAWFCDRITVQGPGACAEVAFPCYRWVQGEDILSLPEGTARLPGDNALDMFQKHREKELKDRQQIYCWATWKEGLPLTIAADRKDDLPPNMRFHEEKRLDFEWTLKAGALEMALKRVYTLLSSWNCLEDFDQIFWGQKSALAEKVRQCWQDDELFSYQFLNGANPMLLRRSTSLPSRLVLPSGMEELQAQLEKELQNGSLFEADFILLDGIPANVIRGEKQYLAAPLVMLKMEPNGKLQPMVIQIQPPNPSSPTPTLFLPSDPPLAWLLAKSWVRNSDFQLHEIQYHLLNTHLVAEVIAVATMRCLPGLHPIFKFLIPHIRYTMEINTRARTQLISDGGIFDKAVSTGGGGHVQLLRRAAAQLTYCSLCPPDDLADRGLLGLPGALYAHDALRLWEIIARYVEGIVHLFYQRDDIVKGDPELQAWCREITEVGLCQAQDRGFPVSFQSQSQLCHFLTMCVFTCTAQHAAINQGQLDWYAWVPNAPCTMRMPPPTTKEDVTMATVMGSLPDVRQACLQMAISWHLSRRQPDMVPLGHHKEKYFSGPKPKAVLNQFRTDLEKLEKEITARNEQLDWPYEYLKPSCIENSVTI
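Purified human 12hLO at 150 nM in 25 mM Hepes, 0.01% Triton X-100, pH 7.0, preincubated 15 min at room temperature with compound. Reaction started with 40 uM arachidonic acid, 30 min at room temperature. Hydroperoxide measured by Fe-xylenol orange, 573/405 nm absorbance ratio.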
The depositor's hits bear a star; i = inactive; u = inconclusive; x = no result given; ! = not active in a repeat; [ ] = another dose, or the depositor's remark. Unless noted, the call rests on the fitted dose curve; in most records, active means well fitted curve in the direction sought with a large enough effect; inconclusive means small, poorly fitted or top-dose-only effect, or another doubt; inactive means no such curve, though single readings can be large; an effect the other way counts as inactive or inconclusive. Unless noted, on the % scale 0 is the no-effect control and ±100 the full control effect.

SMILES | HT1080-NT tox | DT40 TDP1 no CPT | HT1080 IDH1KD tx | TDP1 cell CPT | IL-1B inflam inh | ALOX12 inh
CNc1ccc(C(=O)N2CCN(S(=O)(=O)c3ccc4c(c3)OCCCO4)CC2)cc1[N+](=O)[O-] | 12% | -22% | 0% | u | 0 | u
COc1cc2c(cc1OC)C(SC)=NC1(CCCC1)C2 | -24% | 15µM* | -7% | 16µM* | u | -3%
O=c1c2cnn(-c3ccccc3)c2nc(-c2cccs2)n1-c1ccc(Br)cc1 | 10% | 0.58µM* | 6% | u | 39 | i
Cc1ccc(S(=O)(=O)Nc2cc(S(=O)(=O)N3CCOCC3)ccc2NCC2CCCO2)cc1 (stereo unspecified) | 7% | -8% | 12% | 1% | 27 | 0%
CCCCCCn1c(=O)n2n(c1=O)[C@@H]1CN(S(=O)(=O)c3ccc(C)cc3)C[C@]1(O)[C@@H](OC(=O)NC1CCCC1)C2 | -1% | u | -17% | u | -21 | u
COc1cc(/C=C/C(=O)Nc2nnc(C(C)(C)C)s2)cc(OC)c1OC | -3% | u | 4% | u | -9 | -28%
CN(C)CCCCSC(=N)N | x | -26% | x | 1% | x | 2%
CCN1CCCC1CN(Cc1cc2cc(C)ccc2[nH]c1=O)C(=O)Nc1ccccc1OC (stereo unspecified) | -8% | 21µM* | -23% | u | -12 | 17%
Cc1oc(-c2nc(C#N)c(N(C)Cc3ccccc3)o2)cc1S(=O)(=O)N(C)C | x | x | x | x | x | 7%
CC1=NS(=O)(=O)N(C)C=C1C(=O)OCc1nc(-c2ccc(Br)cc2)no1 | x | x | x | x | x | 18%
CC(C)Oc1cccc2c1c(NC(=O)c1cc(F)cc(C#N)c1)nn2C | x | x | x | x | x | 16%
O=C(Cc1c(F)cccc1Cl)Nc1nc2ccccc2s1 | -7% | u | -8% | u | -57* | -20%
CSc1ncc(CN2CCCC(C(=O)c3ccc(C(C)(C)C)cc3)C2)cn1 (stereo unspecified) | -15% | 23µM* | -12% | 16µM* | 21 | -3%
Cc1cc(C)c(S(=O)(=O)N2CCN(C(=O)C3COc4ccccc4O3)CC2)c(C)c1 (stereo unspecified) | -18% | 9.2µM* | -5% | 13µM* | -2 | 391%
CCC(C)NC(=O)c1ccc2nc(Cc3ccc(OC)cc3)oc2c1 (stereo unspecified) | 3% | u | -3% | u | -1 | 18%
CNC(=O)NC1=C(C#N)C(C)(C)Cc2ccccc21 | x | x | x | x | x | 61%
NS(=O)(=O)c1cc(C(=O)OCC(=O)Nc2ccccc2[N+](=O)[O-])ccc1Cl | -11% | 1% | -7% | 6% | 7 | -10%
Cc1ccccc1OCC(O)CNC1CCC(NCC(O)COc2ccccc2C)CC1 (stereo unspecified) | 2.9µM* | 2.3µM* | 2.3µM* | 3.7µM* | -98* | u
O=C(Nc1ccccc1C(=O)NCc1ccccc1)C1=CSCCO1 | 9% | -28% | 6% | -8% | -1 | -29%
CN(C)C[C@@H]1CN(C2CCOCC2)C[C@H]1NC(=O)c1ccc(F)c(Cl)c1 | x | x | x | x | x | 51%
Cc1ccc(CS(=O)Cc2ccc(C(=O)NC3CCC(C)CC3)o2)cc1 (stereo unspecified) | -9% | -17% | -8% | -30% | -27 | -23%
Clc1ccc(CSc2nnc(-c3ccccn3)n2Cc2ccco2)c(Cl)c1 | 6% | 29µM* | 6% | u | -1 | u
COc1ccc(NC(=O)C(C)Sc2ncnc3nc[nH]c23)cc1OC (stereo unspecified) | x | x | x | x | x | -8%
Cc1cccc(NC(=O)CSc2nccn2-c2cccc(Cl)c2)c1C | x | u | x | 21µM* | x | 3%
Cc1c(C)c2ccc(OC(C)C(=O)NCc3ccc(S(N)(=O)=O)cc3)cc2oc1=O (stereo unspecified) | x | x | x | x | x | -4%
SMILES | HT1080-NT tox | DT40 TDP1 no CPT | HT1080 IDH1KD tx | TDP1 cell CPT | IL-1B inflam inh | ALOX12 inh
CCOc1ccc(N(CC(=O)NC2CCCC2)C(=O)CCC(=O)Nc2nccs2)cc1 | 3% | -24% | -2% | -11% | -52* | -11%
CCCCCCn1c(=O)n2n(c1=O)[C@@H]1CN(S(=O)(=O)c3ccc(C)cc3)C[C@]1(O)[C@@H](OC(=O)NC1CC1)C2 | 0% | 16µM* | 5% | u | 4 | u
Cc1cccc(OCC(=O)Nc2ccccc2N2CCN(C)CC2)c1 | -16% | u | -16% | -14% | -26 | -5%
Cc1onc(-c2ccc(Cl)cc2Cl)c1-c1csc(N/N=C/c2ccccc2Cl)n1 | 15% | 12µM* | -12% | u | -20 | 1%
COc1cccc(-c2csc(N3CCN(C(=O)Nc4ccccc4Cl)CC3)n2)c1 | 4% | u | 1% | u | -26 | 428%
Cc1ccccc1OCC(=O)NC(=S)Nc1ccc(S(=O)(=O)NC2CCCCC2)cc1 | u | 13µM* | 1%[9.24 µM] | u | -5 | 69%
CCc1ccccc1NCC(=O)Nc1ccc(Cl)c(C(F)(F)F)c1 | u | 16µM* | u | 26µM* | x | 8%
Cc1ccc(CSc2ncc(Cl)c(C(=O)Oc3ccccc3F)n2)cc1 | x | -5% | x | -8% | x | -21%
CN(C)c1ccccc1C(=O)N1CCCC(Nc2ccc(F)cc2)C1 (stereo unspecified) | -2% | 3% | -3% | -15% | 26 | -8%
CC(C)(C)c1nc(NCCN2CCOCC2)c2nnn(Cc3ccccc3Cl)c2n1 | 12% | 10µM* | 9% | 10µM* | -9 | -6%
COc1cccc(CN2CCC3(CC2)c2ccccc2[C@@H](NC(=O)c2ccccc2)[C@@H]3O)c1O | x | -30% | x | u | x | 1%
CCOC(=O)c1c(N)n(-c2cccc(OC)c2)c2nc3ccccc3nc12 | x | x | x | x | x | -10%
O=C(c1ccc(C(F)(F)F)cc1)N1CCC(c2nn(-c3ccc(F)cc3)c(=O)[nH]2)CC1 | x | x | x | x | x | 22µM*
Cc1nc2scc(C)n2c(=O)c1S(=O)(=O)Nc1ccc(OC(F)(F)F)cc1 | -19% | 15µM* | -14% | 21µM* | 14 | 8%
COc1cccc2c1C(=O)c1c(O)c3c(c(O)c1C2=O)C[C@@](O)(C(=O)CO)C[C@@H]3O[C@H]1C[C@H](N)[C@H](O)[C@H](C)O1 | 9.2µM* | 0.021µM*! | 0.33µM* | 0.21µM*! | -107* | u
Cc1ccc(C)c(NC(=O)CSc2nccn2Cc2ccco2)c1 | 16% | 10% | 9% | -26% | 18 | x
COc1ccc(C[C@H]2CN3C(=NC[C@@H]3Cc3ccc(O)cc3)N2C[C@H](C)NC(=O)CCC2CCCCC2)cc1 | -12% | 16µM* | -24% | 8.2µM* | 0 | -23%
Cc1cc2nc(-c3ccccc3Br)n(/C=C(\c3ccccc3)n3c(=O)[nH]c4ccccc43)c2cc1C | -9% | 23µM* | -15% | 16µM* | -1 | -9%

High-throughput results from PubChem BioAssay.
